Compound activity from PubChem BioAssay.
Cav32 inh: Cav3.2 calcium influx blockers – cell-based, Fluo-4 calcium fluorescence, FDSS, MLSMR library, primary screen; Voltage-dependent T-type calcium channel subunit alpha-1H (Homo sapiens), O95180; Cav3.2-expressing cells; hits give low values; B-score at 10 µM; 100,000 tested, 4% active; AID 449739, 2010;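 active = single-dose well whose peak fluorescence ratio is a statistical outlier from its plate by either plate-standardised score or position-corrected B-score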
IL1B NFkB inh: inhibitors of IL-1B driven NFkB p65 nuclear import, primary screen, imaging, HUVEC, IL-1B stimulus, high-content imaging. inhibition, % at 2 µM. 94,000 tested, 0.43% active. HUVEC IL-1B NFkB p65 nuclear translocation imaging;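 active = inhibition above about 30% together with a positive call from visual inspection of the well image, limit read from the data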;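 also: nuclear over cytoplasmic p65 intensity ratio measured by imaging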
IL1B NFkB pot: enhancers of NFkB p65 translocation in HUVEC – imaging, IL-1B stimulus, high-content imaging, primary screen; HUVEC IL-1B NFkB p65 nuclear translocation imaging; activation, % at 2 µM; 94,000 tested, 0.3% active;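 active = activation above 40%, about the mean plus 3 SD, also judged a hit on visual image review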;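 also: percent activation is computed from the nuclear over cytoplasmic p65 intensity ratio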
HUVEC tox IL1B: cytotoxicity in IL-1B stimulated HUVEC, primary screen, cytotoxicity control for IL-1B NFkB translocation project, imaging, Hoechst nuclear count, IL-1B stimulus; HUVEC cell count loss; cell count reduction, % at 2 µM; 94,000 tested, 0.41% active; AID 845, 2007;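 active = cell count reduction more than 3 SD above the screen-wide mean, cut at about 70% in these data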
Of the large screens only hits and unclear results are named; the others gave an inactive call. The list is not random: actives were taken first. Their share in the collection is about 4.4%.

CN1CC[C@@H](c2ccc(F)cc2)[C@H](COc2ccc3c(c2)OCO3)C1	none (no result: IL1B NFkB inh, IL1B NFkB pot, HUVEC tox IL1B)
Cc1c2cnn(CC(=O)N3CCC4(CC3)OCCO4)c(=O)c2c(C)n1Cc1ccc(F)cc1	none (no result: IL1B NFkB inh, IL1B NFkB pot, HUVEC tox IL1B)
CN(C)C1(c2nnnn2-c2ccc(Cl)cc2)CCCCC1	none (no result: Cav32 inh)
c1ccc(C2CC3CC4(CCCC4)N2O3)cc1 (stereo not drawn)	none
CCC(=Nc1ccccc1NC(C)=O)c1c(O)n(C)c(=O)n(C)c1=O	none
Cc1nn(-c2ccccc2)c2c1C(c1ccc3c(c1)OCO3)SCC(=O)N2 (stereo not drawn)	none
COC(=O)C1=C(c2ccccc2)C[C@@H]2CC[C@H]1N2C(=O)NC1CCCCC1	none (no result: IL1B NFkB inh, IL1B NFkB pot, HUVEC tox IL1B)
CN1C(=O)C(=Cc2ccccc2Oc2ccc(Cl)c(F)c2)C(=O)N(C)C1=O	Cav32 inh -4.75
O=[N+]([O-])c1ccc(N2CCNCC2)cc1NCC1CCCO1 (stereo not drawn)	none
Cc1cccc(-n2c(-c3ccco3)nc3ccccc3c2=O)n1	none
Cc1ccc(N2C(=O)NC(=O)C3(Cc4ccccc4N4CCN(c5ccccc5)CC43)C2=O)cc1 (stereo not drawn)	Cav32 inh -6.83
CC/C(=C\C=C\[C@@H]1C=C[C@@H]2CCC[C@H]2[C@@H]1C(=O)c1ccc[nH]1)[C@@H]1O[C@@H]([C@@H](C)C(=O)O)CC[C@@H]1C	Cav32 inh -8.53
C[N+](C)(C)Cc1ccccc1	none (no result: IL1B NFkB inh, IL1B NFkB pot, HUVEC tox IL1B)
Cc1c2ccncc2c(C)c2c1[nH]c1ccccc12	Cav32 inh -4.4 (no result: IL1B NFkB inh, IL1B NFkB pot, HUVEC tox IL1B)
CCN(CC)c1ccc(N=Cc2c(O)n(CCC3=CCCCC3)c(=O)[nH]c2=O)cc1	Cav32 inh -5.58
O=C(CSC1c2ccccc2-c2ccccc21)N/N=C/c1ccccc1O	none
Cc1cc2c(C(F)(F)F)cc(=O)oc2c2c1NCCC2	Cav32 inh -8.32
Cc1cc(C=C2C(=O)N(C)C(=S)N(C)C2=O)c(C)n1C1CCCC1	none
CCCCn1c(N)c(C(=O)NCCN2CCOCC2)c2nc3ccccc3nc21	none
CCOP(=O)(C#CC(C)(C)C)C(O)(c1ccccc1)C(F)(F)F (stereo not drawn)	Cav32 inh -5.61
COC(=O)C1=C(c2cccc(OC)c2OC)C[C@@H]2CC[C@H]1N2C(=O)N1CCCC1	none (no result: IL1B NFkB inh, IL1B NFkB pot, HUVEC tox IL1B)
Cc1cccc(C2=NCC(=O)N(CC(=O)NCc3ccco3)c3sc4c(c32)CCCC4)c1	Cav32 inh -3.93
CCC(C)NC(=O)c1c(N)n(CCCOC)c2nc3ccccc3nc12 (stereo not drawn)	none
CCN(CCCl)Cc1ccccc1Br	Cav32 inh -5.08 (no result: IL1B NFkB inh, IL1B NFkB pot, HUVEC tox IL1B)
O=C(c1ccco1)c1cn(Cc2ccccc2)c2ccccc12	none
O=C(COc1ccc(Cl)cc1)N1CCN(C/C=C/c2ccccc2)CC1	none
N#Cc1ccccc1Cn1cc(C(=O)c2ccco2)c2ccccc21	Cav32 inh -6.07
O=C(c1ccco1)c1cn(Cc2ccccc2Cl)c2ccccc12	Cav32 inh -6.05
O=c1cc(C(F)(F)F)c2cc3c4c(c2o1)CCCN4CCC3	Cav32 inh -7.83
CCC(CO)Nc1ccc([N+](=O)[O-])c2cccnc12 (stereo not drawn)	none
COC(=O)C1=C(c2cc3ccccc3o2)C[C@@H]2CC[C@H]1N2C(=O)NCc1cccc2ccccc12	Cav32 inh -3.62 (no result: IL1B NFkB inh, IL1B NFkB pot, HUVEC tox IL1B)
O=C(Cn1ncc2c3ccccc3n(Cc3ccccc3F)c2c1=O)N1CCC2(CC1)OCCO2	Cav32 inh -8.58 (no result: IL1B NFkB inh, IL1B NFkB pot, HUVEC tox IL1B)
CS(=O)(=O)c1ccc(C2=C(c3ccccc3)C(=O)OC2)cc1	none (no result: IL1B NFkB inh, IL1B NFkB pot, HUVEC tox IL1B)
Cc1c(N=Cc2c(O)n(Cc3ccco3)c(=O)[nH]c2=O)c(=O)n(-c2ccccc2)n1C	none
CC(=O)N1N=C2C3CCN(CC3)C2C1c1ccccc1 (stereo not drawn)	Cav32 inh -3.88
CC(C)(O)[C@H]1O[C@H]2CC[C@@]3(C)[C@@](O)(CC[C@H]4Cc5c([nH]c6ccccc56)[C@@]43C)C2=CC1=O	none (no result: IL1B NFkB inh, IL1B NFkB pot, HUVEC tox IL1B)
CCC(C)(C)n1nnnc1CN1CCC(n2c(C)nc3cc(C(F)(F)F)ccc32)CC1	Cav32 inh 4.03
CC(C)CCNC(=O)c1c(N)n(CC2CCCO2)c2nc3ccccc3nc12 (stereo not drawn)	Cav32 inh -4.2
Cc1c(/C=C2/CC3C4CC=C5CC(O)CCC5(C)C4CCC3(C)C2=O)cnn1C (stereo not drawn)	none (no result: Cav32 inh)
COc1ccc(C(O)CNC(C)C)c(F)c1OC (stereo not drawn)	none (no result: IL1B NFkB inh, IL1B NFkB pot, HUVEC tox IL1B)
CN1C(=O)C(=Cc2ccc(N3CCCCCC3)o2)C(=O)N(C)C1=S	Cav32 inh -7.05
CCCCn1c(O)c(C=Nc2c(C)n(C)n(-c3ccccc3)c2=O)c(=O)[nH]c1=O	IL1B NFkB pot 48.4
O=C(Cn1ncc2c3ccccc3n(Cc3ccccc3)c2c1=O)N1CCC2(CC1)OCCO2	Cav32 inh -10.8 (no result: IL1B NFkB inh, IL1B NFkB pot, HUVEC tox IL1B)
CCCCP(=O)(O)CCC(=O)O	none
C=C(C)[C@@]12OC3(c4ccccc4)O[C@@H]1C1[C@@H]4O[C@]4(CO)[C@@H](O)[C@]4(O)C(=O)C(C)=C[C@H]4[C@@]1(O3)[C@H](C)[C@H]2OC(=O)/C=C/C=C/c1ccccc1 (stereo partly drawn)	Cav32 inh -4.42 (no result: IL1B NFkB inh, IL1B NFkB pot, HUVEC tox IL1B)
Cn1c(O)c(C(c2ccccn2)c2c(O)n(C)c(=S)[nH]c2=O)c(=O)[nH]c1=S	HUVEC tox IL1B 91.4 (no result: Cav32 inh)
CCOC(=O)C1CCN(C(C)C(=O)c2c(C)[nH]c3cc(C)ccc23)CC1 (stereo not drawn)	none
O=C(CCCOc1ccc(Cl)cc1Cl)N1CCC2(CC1)OCCO2	IL1B NFkB inh 97.2, HUVEC tox IL1B 84.9
O=c1c(C=NCc2cccs2)c(O)n(C2CCCCC2)c(=O)n1C1CCCCC1	Cav32 inh -4.36
CCCCNC(=O)Nc1ccc(C(O)(C(=O)OCC)C(F)(F)F)cc1 (stereo not drawn)	none
COC(=O)C1=C(c2cc3ccccc3o2)C[C@@H]2CC[C@H]1N2C(=O)NCc1ccc(F)cc1	none (no result: IL1B NFkB inh, IL1B NFkB pot, HUVEC tox IL1B)
COc1ccc2c(c1OC)C(=O)OC2c1c(O)n(C2CCCCC2)c(=O)[nH]c1=O (stereo not drawn)	none
CN1C(=O)C(C2(C#N)CCCCC2)C(=O)N(C)C1=O	IL1B NFkB pot 48.5
CCC(=NCCO)c1c(O)n(C2CCCCC2)c(=O)[nH]c1=O	none
CCC(C)NC(=O)c1c(N)n(CC2CCCO2)c2nc3ccccc3nc12 (stereo not drawn)	Cav32 inh -8.71 (no result: IL1B NFkB inh, IL1B NFkB pot, HUVEC tox IL1B)
CCC(=O)c1cn(Cc2ccccc2C#N)c2ccccc12	none
CCN(CC)P(=O)(NC(=O)C(Cl)(Cl)Cl)N(CC)CC.[Cl-].[Cl-].[Cl-].[Nd+3]	none
CCCCCCn1c(O)c(C=NC2CCN(Cc3ccccc3)CC2)c(=O)[nH]c1=O	Cav32 inh -3.31
C/C=C(\C)C(=O)OC1C(C)=C2C(C1OC(=O)CCCCC)C(C)(OC(C)=O)CC(OC(=O)CCC)C1(O)C2OC(=O)C1(C)O (stereo not drawn)	Cav32 inh 4.29 (no result: IL1B NFkB inh, IL1B NFkB pot, HUVEC tox IL1B)
CCC(=NCc1ccc2c(c1)OCO2)c1c(O)n(C2CCCCC2)c(=O)[nH]c1=O	Cav32 inh -5.77
Cc1ccc(CN2C(=O)NC(=O)C3(Cc4c(nc5ccccn5c4=O)N4CCCCCC43)C2=O)cc1 (stereo not drawn)	none
CN(C)C1(c2nnnn2CCOC(=O)Nc2ccc(Cl)cc2)CCCCC1	Cav32 inh -2.96
CC(C)C(=O)c1cn(Cc2ccc(C#N)cc2)c2ccccc12	Cav32 inh -5.65
CC(C)(C)OC(=O)c1c(N)n(Cc2ccco2)c2nc3ccccc3nc12	Cav32 inh -5.32
